Shown are actives, neighbours in structure and some others; about 0.72% of the full set was active somewhere.
PI4K2A block = qHTS for small molecular inhibitors of PI4K2A; hit rate 0.13% among 420,000; purified PI4K2A, ADP-Glo luminescence, 1 h; stronger effect = lower value; activity change, negative = inhibition, % at 76.9 µM; in the data active means activity change below about -50%; inconclusive means mostly about -30% to -49%;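 further: -100% = wells without enzyme as full effect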
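ADP-Glo luminescence measured ADP generated by PI4K2A enzyme (4 ug/mL before mixing) with 1.2 mM PI substrate (pre-mix) and 300 microM ATP (pre-mix). Tris pH7.5 buffer with MgCl2, Triton X-100; 1 h reaction at ambient temperature.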
CtBP-E1A inh = qHTS Assay for Inhibitors of the CtBP/E1A Interaction; AID 651724, 2012; activity change, % (no concentration beside the values); AlphaScreen GST-E1A/His-CtBP binding, 1536-well; stronger effect = lower value; hit rate 0.49% among 340,000; in the data active means activity change below about -65%; inconclusive means mostly about -30% to -63%
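In 5 uL wells, 23 nL compound meets equimolar GST-E1A and His-CtBP (5X stock 125 nM each) for 2 h, 37 °C. Beads (5X, 50 ug/mL) then 1 h, 37 °C, dark.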
Six1-Eya2 blk = qHTS Assay for Inhibitors of the Six1/Eya2 Interaction | AID 651725, 2012 | Homeobox protein SIX1 (Homo sapiens) + Protein phosphatase EYA2 (Homo sapiens), … | AlphaScreen GST-Six1/His-Eya2 binding, biochemical; stronger effect = lower value | activity change, % (test concentration not listed) | hit rate 0.56% among 360,000; in the data active means activity change below about -65%; inconclusive means mostly about -30% to -63%
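AlphaScreen with GST-Six1 and His-Eya2 (5X mix: 250 nM and 500 nM), glutathione donor and nickel acceptor beads; buffer 50 mM Tris pH 8.0, 300 mM NaCl, 1 mM TCEP; 1 h at 37 C in the dark.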
Eya2 inh = qHTS Assay for Inhibitors of the Phosphatase Activity of Eya2; Protein phosphatase EYA2 (Homo sapiens), O00167; recombinant Eya2, OMFP fluorescence dephosphorylation (OMFP is methylfluorescein phosphate); Potency, µM (series often up to 76.9 µM), for the others: at the top dose activity, negative = inhibition, hits mostly inhibitors; hit rate 0.006% among 330,000; AID 488837, 2010; further: potency means the concentration at half of the fitted maximal effect
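Eya2 protein (added as 0.2 uM solution) was preincubated with compound for 10 min at ambient temperature in 50 mM HEPES pH 7.5, 50 mM NaCl, 5 uM MgCl2, 0.05% BSA, 1 mM DTT. OMFP (added at 50 uM) then reacted 10 min; fluorescence read at 485/525 nm.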
RGS4 inhibitor = Inhibitors of Regulator of G Protein Signaling (RGS) 4: qHTS | AID 504845, 2011 | hit rate 0.039% among 390,000 | Regulator of G-protein signaling 4 (Homo sapiens), P49798 | Transcreener GDP fluorescence polarization, RGS4-accelerated GTP hydrolysis | Potency, µM (top dose mostly 114 µM), inactives show at the highest dose activity change, negative = inhibition, usual class: inhibitors; further: potency means the concentration at half of the fitted maximal effect; nearly all actives have a fitted effect of over 75% in size
Target sequence (P49798 whole entry, looked up): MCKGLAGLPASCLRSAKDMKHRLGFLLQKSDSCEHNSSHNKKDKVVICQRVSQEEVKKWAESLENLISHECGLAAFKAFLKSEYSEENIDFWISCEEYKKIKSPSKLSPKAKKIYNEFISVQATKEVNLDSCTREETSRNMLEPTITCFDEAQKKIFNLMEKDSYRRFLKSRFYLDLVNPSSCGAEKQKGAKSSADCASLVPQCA
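MLSMR compounds (23 nl, pin-transferred) preincubated 10 min at room temperature with a 500nM (2x) first reagent, then RGS4 at 900nM (2x) plus Transcreener GDP mix added; fluorescence polarization (620/688 nm) read before and after 90 min at 30 °C.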
USP2a block = qHTS Assay for Inhibitors of Ubiquitin-specific Protease USP2a Using CHOP2 as the Reporter | Ubiquitin carboxyl-terminal hydrolase 2 (Homo sapiens), O75604 | USP2 core, Ub-CHOP2 coupled fluorogenic reporter, 485/531 | Potency, µM (top dose mostly 38.3 µM), for the others: at the top dose activity change, negative = inhibition, actives largely listed as inhibitors | hit rate 0.01% among 330,000 | AID 463254, 2010;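 further: potency means the concentration at half of the fitted maximal effect; plate controls were DMSO wells for no effect and full inhibition by NEM control for full effect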
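Cell-free coupled assay: 10nM USP2 core preincubated 30min RT with compound in Tris-HCl pH 8.0/CaCl2/CHAPS buffer, then 25nM Ub-CHOP2 and 25nM reporter substrate; fluorescence (Ex 485/Em 531) read after 60min RT, normalized to NEM inhibition, concentration-response curves fitted.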
Starred values were filed as active, the others as inactive; ? = inconclusive; · = no result given; ! = a repeat was not active; [ ] = another dose, or the depositor's remark. Unless noted, the call rests on the fitted dose curve; in most records, active means well fitted curve in the direction sought with a large enough effect; inconclusive means small, poorly fitted or top-dose-only effect, or another doubt; inactive means no such curve, though single readings can be large; an effect the other way counts as inactive or inconclusive. Unless noted, on the % scale 0 is the no-effect control and ±100 the full control effect.

SMILES	PI4K2A block	CtBP-E1A inh	Six1-Eya2 blk	Eya2 inh	RGS4 inhibitor	USP2a block
Cc1ccc(/C=N/Nc2cn[nH]c(=O)n2)o1	-27	-68*	?	6%	-15%	2%
COc1ccccc1CNC(=O)C1CCCN(c2nn3cc(-c4ccc(F)cc4)nc3s2)C1 (stereo unspecified)	-2	·	·	·	-16%	·
COc1ccc(/C=N/Nc2nn3cnnc3c3ccccc23)cc1	-3	-74*	?	-6%	-11%	0%
COc1ccc(C(NC(=O)C(C)C)c2ccc3cccnc3c2O)cc1 (stereo unspecified)	5	-93*	-89*	0%	10%	-1%
COc1cc2c(cc1OC)-c1cc(Nc3ccc(N(C)C)cc3)nc(=O)n1CC2	-5	-69*	-69*	11%	-15%	2%
Cc1ccc(-c2nn3c(C)nnc3c3ccccc23)cc1S(=O)(=O)N1CCN(CCO)CC1	-1	-28	-26	-2%	-12%	5%
COc1ccccc1N1CCN(CC(C)N(C(=O)C2CCCCC2)c2ccccn2)CC1 (stereo unspecified)	3	-2	2	-27%	26%	-2%
CCC(C)c1ccc(OCC(=O)Nc2ccc(-c3nc4ncccc4o3)cc2)cc1 (stereo unspecified)	-2	·	·	·	-35%	·
O=C(O)CN(CC(=O)O)CC(=O)O	-1	-96*	-73*	·	-18%	·
O=C(N/N=C/c1cc(O)ccc1Br)c1cccnc1	1	-93*	-91*	-6%	-12%	3%
CCCCCCCCCCCCOCCO	1	·	·	·	·	·
Cc1nn(-c2ccccc2)c(N2CCCC2)c1/C=N/NC(=O)c1ccccc1O	-3	?	?	0%	-7%	0%
Cc1ccc(C)c(NC(=O)CN2C(=O)CCc3ccccc32)c1	3	·	·	·	22%	·
Cc1cc(-c2n[nH]c(=S)n2/N=C/c2cc([N+](=O)[O-])ccc2Cl)n[nH]1	6	-81*	-80*	-4%	-26%	1%
COc1cccc(-n2c(SCC(=O)Nc3ccc4c(c3)OCO4)nc3c([nH]c4ccccc43)c2=O)c1	-2	·	·	·	-17%	·
Cc1ccccc1NC(=S)c1nc2ccccc2[nH]1	6	-84*	-90*	3%	-17%	-1%
COc1ccccc1Nc1ccc2c(O)cc(S(=O)(=O)O)cc2c1	-59*	-88*	-79*	·	?	·
O=C(/C=C/c1ccccc1)NCCO	-2	·	·	·	·	·
Nc1cc(C(F)(F)F)ccc1S	-10	·	·	·	·	·
CN1/C(=C/C(=S)NC(=O)C2(C)CC2(Cl)Cl)C(C)(C)c2ccccc21 (stereo unspecified)	-6	-72*	-66*	3%	-37%	9%
O=C1c2cccc(NCCNCCO)c2C(=O)c2cccc(NCCNCCO)c21	-12	-7	-71*	·	-37%	·
CC(C)(C)C1CCC(CC2=C(O)c3ccccc3C(=O)C2=O)CC1 (stereo unspecified)	-2	·	·	·	·	·
OCc1ccc(-c2nn(Cc3ccccc3)c3ccccc23)o1	4	-9	-9	1%	24µM*!	-6%
Cc1ccc(-n2ncc(C(=O)NCCN3CCN(C)CC3)c2C2CCN(C(=O)OC(C)(C)C)CC2)c(C)c1	0	·	·	·	17%	·
COc1ccc(S(=O)(=O)n2nc(-c3ccco3)nc2NCc2ccc(C(C)C)cc2)cc1	-4	·	·	·	13%	·

Bioassay records from PubChem.
